The panel holds about 83,000 compounds, 20% with a hit somewhere; the sample as a whole holds those more often.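 Values shown are percent growth following 48 h exposure of cells in 96-well plates to a single concentration of compound; below 10 was considered active.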 A number with no mark means an inactive call. Calls of active or inactive are those of the source.
Key:
Experiment in all cases: NCI-60 one-dose screen, 48 h (100 = growth as untreated, 0 = no growth, -100 = all killed)
[1] = test system: SR leukemia; conditions: 10 µM unless noted
[2] = test system: RPMI-8226 leukemia; conditions: 10 µM unless noted
[3] = test system: OVCAR-8 ovarian; conditions: 10 µM unless noted
[4] = test system: OVCAR-5 ovarian; conditions: 10 µM unless noted
[5] = test system: OVCAR-4 ovarian; conditions: 10 µM
[6] = test system: OVCAR-3 ovarian; conditions: 10 µM unless noted
[7] = test system: HS 578T breast; conditions: 10 µM unless noted
[8] = test system: NCI/ADR-RES ovarian; conditions: 10 µM unless noted
[9] = test system: SK-OV-3 ovarian; conditions: 10 µM unless noted
[10] = test system: IGROV1 ovarian; conditions: 10 µM unless noted

| SMILES | growth [1] | growth [2] | growth [3] | growth [4] | growth [5] [%] | growth [6] | growth [7] | growth [8] | growth [9] | growth [10] |
| --- | --- | --- | --- | --- | --- | --- | --- | --- | --- | --- |
| CN(C)c1cc(NN=C(c2ccc(O)cc2)c2ccc(O)cc2)c([N+](=O)[O-])cc1[N+](=O)[O-] | 92.2% | 131% | 8.9% (active) | 98.4% | 97 | 95.5% | 102% | 44.2% |  |  |
| CC1(C)CC[C@]2(C(=O)O)CC[C@]3(C)[C@H](CC[C@@H]4[C@@]5(C)CCC(=O)C(C)(C)[C@@H]5CC[C@]43C)[C@H]2[C@H]1OC(=O)C(F)(F)F | 14.6% [100 µM] | -42.9% [100 µM] (active) | -81.4% [100 µM] (active) | -53.1% [100 µM] (active) |  | -67.4% [100 µM] (active) | -42.1% [100 µM] (active) | -77.6% [100 µM] (active) | -2.75% [100 µM] (active) | -64.7% [100 µM] (active) |
| CC1(C)CC[C@]2(C(=O)O)CC[C@]3(C)C(=CC[C@@H]4[C@@]5(C)C/C(=C/c6cccnc6)[C@H](O)C(C)(C)[C@@H]5CC[C@]43C)[C@@H]2C1 | 37.3% [100 µM] | -12% [100 µM] (active) | 13.2% [100 µM] | -2.1% [100 µM] (active) |  | -14.6% [100 µM] (active) | 3% [100 µM] (active) | 3.8% [100 µM] (active) | 1.32% [100 µM] (active) | 2.18% [100 µM] (active) |
| O=C1Nc2ccccc2/C1=C/C(=O)c1ccc(N2CCCC2)cc1 | 15.2% | 15.8% | -12.7% (active) | 75.6% |  | -17.6% (active) | 12.3% | -23.8% (active) | 70.9% | 15.9% |
| CCOC(CNC(=O)c1cccc([N+](=O)[O-])c1)OCC | 95.4% | 141% | 95.3% | 101% | 109 | 96.5% |  | 97.9% |  |  |
| C[C@H]1[C@H](C)CC[C@]2(C(=O)N3CCN(C)CC3)CC[C@]3(C)C(=CC[C@@H]4[C@@]5(C)C/C(=C/c6ccco6)C(=O)C(C)(C)[C@@H]5CC[C@]43C)[C@H]12 | 32% [100 µM] | 19.5% [100 µM] | 25.4% [100 µM] | 63.5% [100 µM] |  | 40.1% [100 µM] | 53.2% [100 µM] | 37.9% [100 µM] | 59.3% [100 µM] | 3.24% [100 µM] (active) |
| COc1cc(/C=C/C(=O)/C=C/c2ccc(-n3ccnc3C)cc2)ccc1O | 17.8% | -23.5% (active) | 34.9% | 101% |  | 23.7% | 68.6% | 102% | 86.1% | -37.5% (active) |
| C[C@H]1[C@H](C)CC[C@]2(C(=O)O)CC[C@]3(C)C(=CC[C@@H]4[C@@]5(C)C/C(=C/c6cccnc6)[C@H](O)C(C)(C)[C@@H]5CC[C@]43C)[C@H]12 | 25.4% [100 µM] | -4.1% [100 µM] (active) | 12.4% [100 µM] | -13.7% [100 µM] (active) |  | -39% [100 µM] (active) | 4.34% [100 µM] (active) | 1.11% [100 µM] (active) | 5.9% [100 µM] (active) | 7.23% [100 µM] (active) |
| C=C(C)[C@@H]1CC[C@]2(C(=O)O)CC[C@]3(C)[C@H](CC[C@@H]4[C@@]5(C)C/C(=C/c6ccco6)C(=O)C(C)(C)[C@@H]5CC[C@]43C)[C@@H]12 | 31.9% [100 µM] | 2.97% [100 µM] (active) | -17.6% [100 µM] (active) | -44.4% [100 µM] (active) |  | -59.1% [100 µM] (active) | -1.95% [100 µM] (active) | -43.8% [100 µM] (active) | -54.2% [100 µM] (active) | -63.2% [100 µM] (active) |
| Clc1ccc(N2CCN(CCCN3CCN(c4cccc(Cl)c4)CC3)CC2)cc1 | 15.4% | 24.9% | 70.7% | 78.9% | 55.7 | 66.4% | 103% | 65.5% |  |  |
| CSc1cccc([N+](=O)[O-])c1 | 107% | 96.8% | 107% | 101% |  | 110% | 107% | 109% | 97.8% | 101% |
| O=C(Nc1ccc(Oc2ccc(F)cc2)c(Cl)c1)c1cnccn1 | 49.3% | 80.4% | 71.4% | 81.1% |  | 43.6% | 62.4% | 40.8% | 100% | 62.6% |
| O=C(Nc1ccc(Oc2ccc(F)cc2)c(Cl)c1)c1cccnn1 | 97.6% | 62.6% | 71.3% | 84% |  | 73.6% | 95.6% | 69.4% | 88.8% | 97.6% |
| C#CCNC(=O)CC[C@]1(C)[C@H]2CC[C@@H]3[C@@H]([C@@](C)(O)CCC=C(C)C)CC[C@@]3(C)[C@]2(C)CC[C@H]1C(=C)C | 12.8% [100 µM] | -7.33% [100 µM] (active) | 7.74% [100 µM] (active) | 55.6% [100 µM] |  | -26.4% [100 µM] (active) | 35.6% [100 µM] | 53.6% [100 µM] | 66.6% [100 µM] | -62.6% [100 µM] (active) |
| CC1(C)C(=O)/C(=C\c2ccco2)C[C@]2(C)[C@H]3CC=C4[C@@H]5C[C@](C)(C(=O)O)CC[C@]5(C)CC[C@@]4(C)[C@]3(C)CC[C@@H]12 | 46.8% [100 µM] | 0.425% [100 µM] (active) | -46.1% [100 µM] (active) | -46.2% [100 µM] (active) |  | -60.1% [100 µM] (active) | -16.2% [100 µM] (active) | -49.5% [100 µM] (active) | -77.2% [100 µM] (active) | -61.9% [100 µM] (active) |
| O=C(N/N=C/c1c(Cl)cccc1Cl)c1cccc(Nc2ccnc(C(F)(F)F)c2)c1 | 106% | 70.1% | 89.9% | 108% | 69.3 | 137% | 107% | 102% |  |  |
| O=[N+]([O-])c1ccc(O)c(-c2nc3ccccc3s2)c1 | 84.5% | 51.1% | 92% | 112% |  | 47.9% | 67.3% | 82.8% | 81.2% | 70% |
| CC(C)c1ccc(/C=N/N=C(N)N)cc1 | 21.6% | 17.1% | 89.8% | 89.5% |  | 72.6% | 97.8% | 79.4% | 85.5% | 89.5% |
| O=C(Nc1ccccc1)Nc1ccc(C(=O)/C=C/c2ccc(N3CCCC3)cc2)cc1 | 98.9% | 78.3% | 81.7% | 83.2% |  | 43% | 38.2% | 28.6% | 66.1% | 92.1% |
| COC(=O)[C@]1(C)CC[C@]2(C)CC[C@]3(C)C(=CC(=O)[C@@H]4[C@@]5(C)CCC(=O)NC(C)(C)[C@@H]5CC[C@]43C)[C@@H]2C1 | 32.7% [100 µM] | -44.5% [100 µM] (active) | -39.8% [100 µM] (active) | -60.8% [100 µM] (active) |  | -70.4% [100 µM] (active) | -30.4% [100 µM] (active) | -71.9% [100 µM] (active) | -16.8% [100 µM] (active) | -55.5% [100 µM] (active) |
| CC1(C)CC[C@]2(C(=O)OC(=O)[C@]34CCC(C)(C)C[C@@H]3C3=CC[C@@H]5[C@@]6(C)CCC(=O)C(C)(C)[C@@H]6CC[C@@]5(C)[C@]3(C)CC4)CC[C@]3(C)C(=CC[C@@H]4[C@@]5(C)CCC(=O)C(C)(C)[C@@H]5CC[C@]43C)[C@H]2C1 | 65% [100 µM] | 61% [100 µM] | 59.8% [100 µM] | 98.3% [100 µM] |  | 74% [100 µM] | 57.3% [100 µM] | 69.5% [100 µM] | 72.9% [100 µM] | 84.4% [100 µM] |
| C=C(C)[C@@H]1CC[C@]2(C)[C@H](CC[C@@H]3[C@@H]([C@@](C)(O)CCC=C(C)C)CC[C@]32C)[C@@]1(C)CCC(=O)N1CCN(C)CC1 | 7.02% [100 µM] (active) | -38.4% [100 µM] (active) | -65.6% [100 µM] (active) | -93.3% [100 µM] (active) |  | -85.9% [100 µM] (active) | -41.5% [100 µM] (active) | -87% [100 µM] (active) | -83.4% [100 µM] (active) | -82.5% [100 µM] (active) |
| O=C(Nc1cccnc1)c1ccc2ccc3ccc(C(=O)Nc4cccnc4)nc3c2n1 | 42.6% | 18.7% | 22.6% | 36.9% |  | 23.3% | 46.4% | 79.8% | 47.6% | 15.4% |

Reference: PubChem BioAssay (NCI)
